Data taken from PubChem BioAssay AID1159580 (chemical genetic matrix, 2015).
The whole screen tested about 5,500 compounds, of which about 2,000 (36%) were called active. Roughly 18% stayed inconclusive and do not appear here. Cut-off read from the data, not from the text of the source: active = normalized growth mostly below about 0.91 (no sharp cut-off); inconclusive = no clear call, values can overlap the other calls; inactive = mostly above about 0.92. The list shows a part of the results.

Assay: chemical genetic growth profiling, strain panel (AID 1159580);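 note: tested at 20 µM; growth read once vehicle control cultures reached saturation at 30 °C; 1 = growth at the plate median or of vehicle wells; lower values mean less growth of the strain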
Conditions: S. cerevisiae deletion strains, growth OD

Measured: normalized growth

C=CC1=C(C)/C(=C/c2[nH]c(Cc3[nH]c(/C=C4\NC(=O)C(C)=C4C=C)c(C)c3CCC(=O)O)c(CCC(=O)O)c2C)NC1=O
active: locus YKL009W, strain mrt4, active compounds read low 1.16 [resistant]
inactive: locus YJR043C, strain POL32, active compounds read low 1.02 | locus YJR066W, strain TOR1, active compounds read low 1 | locus YJR075W, strain HOC1, active compounds read low 1.01 | locus YKL068W, active compounds read low 1.03 | locus YKL085W, strain MDH1 (second series), active compounds read low 1.04 | locus YKL085W, strain MDH1, active compounds read low 1.04 | locus YKL160W, strain elf1, active compounds read low 0.972 | locus YKR001C, strain vps1, active compounds read low 1.05 | locus YKR026C, strain gcn3, active compounds read low 0.986 | locus YKR091W, strain srl3, active compounds read low 0.982 | locus YLL001W, strain dnm1, active compounds read low 0.988 | locus YLL026W, active compounds read low 0.99 | locus YLL041C, strain sdh2, active compounds read low 0.979 | locus YLR027C, strain aat2, active compounds read low 0.979 | locus YLR039C, strain RIC1, active compounds read low 1 | locus YLR058C, strain SHM2, active compounds read low 1 | locus YLR102C, strain apc9, active compounds read low 1.02 | locus YLR113W, strain HOG1, active compounds read low 0.964 | locus YLR221C, strain rsa3, active compounds read low 0.966 | locus YLR258W, strain gsy2, active compounds read low 1 | locus YLR262C, strain YPT6 (second series), active compounds read low 0.963 | locus YLR262C, strain YPT6, active compounds read low 1.08 | locus YLR268W, strain sec22, active compounds read low 1.03 | locus YLR320W, strain mms22, active compounds read low 1.02 | locus YLR330W, strain CHS5, active compounds read low 1.01 | locus YLR342W, strain FKS1 (second series), active compounds read low 1.01 | locus YLR342W, strain FKS1, active compounds read low 0.992 | locus YLR357W, strain rsc2, active compounds read low 1.01 | locus YLR370C, strain arc18, active compounds read low 0.976 | locus YLR371W, strain rom2, active compounds read low 1.03 | locus YLR384C, strain iki3, active compounds read low 0.987 | locus YLR418C, strain cdc73, active compounds read low 1.03 | locus YML016C, strain PPZ1, active compounds read low 1 | locus YML032C, strain rad52, active compounds read low 1.03 | locus YML120C, strain ndi1, active compounds read low 0.961 | locus YML124C, strain tub3, active compounds read low 1.02 | locus YMR058W, strain fet3, active compounds read low 0.971 | locus YMR078C, strain ctf18, active compounds read low 1.04 | locus YMR125W, strain sto1, active compounds read low 1.02 | locus YMR129W, active compounds read low 0.988 | locus YMR205C, strain PFK2, active compounds read low 1.02 | locus YMR223W, strain ubp8, active compounds read low 1 | locus YMR231W, strain pep5, active compounds read low 0.99 | locus YMR263W, strain SAP30, active compounds read low 1 | locus YMR307W, strain GAS1, active compounds read low 0.968 | locus YNL067W, strain RPL9B, active compounds read low 0.999 | locus YNL071W, strain lat1, active compounds read low 0.988 | locus YNL183C, strain NPR1, active compounds read low 0.919 | locus YNL209W, strain ssb2, active compounds read low 0.987 | locus YNL233W, strain BNI4, active compounds read low 1.01 | locus YNL248C, strain rpa49, active compounds read low 0.938 | locus YNL250W, strain rad50, active compounds read low 1.01 | locus YNL271C, strain bni1, active compounds read low 1.03 | locus YNL298W, strain CLA4, active compounds read low 1.02 | locus YNL307C, strain MCK1, active compounds read low 1.01 | locus YNL322C, strain KRE1 (second series), active compounds read low 0.982 | locus YNL322C, strain KRE1, active compounds read low 1.01 | locus YNR049C, strain mso1, active compounds read low 0.981 | locus YNR052C, strain pop2, active compounds read low 1.01 | locus YOL012C, strain htz1 0.856 | locus YOL147C, strain pex11, active compounds read low 1.02 | locus YOR001W, strain rrp6, active compounds read low 0.951 | locus YOR061W, strain CKA2, active compounds read low 1.03 | locus YOR069W, strain VPS5, active compounds read low 1.01 | locus YOR070C, strain gyp1, active compounds read low 0.996 | locus YOR080W, strain dia2, active compounds read low 0.986 | locus YOR083W, strain WHI5, active compounds read low 0.94 | locus YOR106W, strain vam3, active compounds read low 0.951 | locus YOR136W, strain idh2, active compounds read low 1.02 | locus YOR144C, strain elg1, active compounds read low 1.01 | locus YOR184W, strain ser1, active compounds read low 1.07 | locus YOR231W, strain MKK1, active compounds read low 1.03 | locus YOR265W, strain rbl2, active compounds read low 0.985 | locus YOR270C, strain vph1, active compounds read low 0.971 | locus YOR290C, strain snf2, active compounds read low 1.01 | locus YOR316C, strain cot1, active compounds read low 1.02 | locus YPL051W, strain arl3, active compounds read low 0.969 | locus YPL055C, strain LGE1, active compounds read low 0.995 | locus YPL078C, strain atp4, active compounds read low 0.939 | locus YPL106C, strain sse1, active compounds read low 0.949 | locus YPL240C, strain hsp82, active compounds read low 0.982 | locus YPL241C, strain CIN2, active compounds read low 1.01 | locus YPL256C, strain CLN2, active compounds read low 1.06 | locus YPR119W, strain clb2, active compounds read low 1.01 | locus YPR163C, strain tif3, active compounds read low 1.02 | locus YPR167C, strain met16, active compounds read low 1.02 | strain wtn01, active compounds read low 1.04
